In all, about 310,000 compounds went through this assay and about 14,000 (4.5%) showed an effect of 50% or more. The effect is printed as a negative number. Many of the other results were omitted from the sample, so strong results are more common in it than they were.

Experimental findings from publication PMC4336329 (PLoS ONE, 2015) are described below.
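Note: peak tail current of the secondary pulse compared with the same well before compound.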

human ether-à-go-go-related gene (hERG) potassium channel, sequence (Q12809 whole entry, looked up): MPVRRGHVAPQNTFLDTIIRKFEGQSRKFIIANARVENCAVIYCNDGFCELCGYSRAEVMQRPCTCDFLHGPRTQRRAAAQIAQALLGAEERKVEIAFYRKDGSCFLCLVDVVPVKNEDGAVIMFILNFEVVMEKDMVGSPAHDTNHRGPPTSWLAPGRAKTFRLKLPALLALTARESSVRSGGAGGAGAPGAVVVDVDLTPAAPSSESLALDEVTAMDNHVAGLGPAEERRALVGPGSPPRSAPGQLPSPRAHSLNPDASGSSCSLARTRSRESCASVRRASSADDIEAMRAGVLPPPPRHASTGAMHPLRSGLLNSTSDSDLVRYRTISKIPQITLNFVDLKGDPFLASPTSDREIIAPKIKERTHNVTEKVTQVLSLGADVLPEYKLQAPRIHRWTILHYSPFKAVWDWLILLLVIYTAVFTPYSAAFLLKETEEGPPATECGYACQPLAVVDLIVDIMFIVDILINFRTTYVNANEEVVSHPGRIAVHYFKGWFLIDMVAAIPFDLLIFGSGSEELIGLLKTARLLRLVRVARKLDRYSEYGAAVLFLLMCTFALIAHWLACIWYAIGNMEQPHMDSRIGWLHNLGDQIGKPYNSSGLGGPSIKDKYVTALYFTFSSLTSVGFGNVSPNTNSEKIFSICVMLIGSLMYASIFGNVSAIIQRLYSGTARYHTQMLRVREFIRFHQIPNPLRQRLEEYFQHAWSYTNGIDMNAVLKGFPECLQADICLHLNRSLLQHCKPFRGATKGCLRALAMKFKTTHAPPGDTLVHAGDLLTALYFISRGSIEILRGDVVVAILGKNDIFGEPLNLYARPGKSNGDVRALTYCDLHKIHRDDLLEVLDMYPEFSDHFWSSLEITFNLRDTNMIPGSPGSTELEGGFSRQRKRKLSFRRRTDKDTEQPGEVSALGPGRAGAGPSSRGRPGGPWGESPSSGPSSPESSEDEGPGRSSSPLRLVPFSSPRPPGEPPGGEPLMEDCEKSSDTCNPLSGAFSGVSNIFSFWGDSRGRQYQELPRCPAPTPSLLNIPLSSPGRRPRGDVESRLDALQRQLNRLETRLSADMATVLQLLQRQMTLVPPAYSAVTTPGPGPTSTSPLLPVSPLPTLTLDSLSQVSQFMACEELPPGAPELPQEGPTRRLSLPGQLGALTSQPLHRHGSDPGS

The experiment concerns the target human ether-à-go-go-related gene (hERG) potassium channel (human, UniProt Q12809). As to the kind of experiment: primary screen, population patch clamp on CHO cells stably expressing hERG; higher = less effect of the substance.
Turning to `O=S(=O)(c1ccc(Cl)nc1)N1CCCCC1`, the “hERG current change (%, negative = inhibition) at 10uM” value is on record as -1.17%.
For the compound `COc1ccc(OC)c(NC(=O)C2CC(=O)N(c3ccccc3)C2)c1` (stereo not shown), the “hERG current change (%, negative = inhibition) at 10uM” value was 5.86%.
As for `Cc1ccc(CNCC(O)(c2ccc(F)cc2)c2ccc(F)cc2)cc1`, the figure is -56.4%; as for `O=C(Nc1ccc2c(c1)CCC2)c1ccccc1`, 9.66%.
As for `Cn1cc(CN2CCC(C(=O)Nc3ccc(Oc4ccccc4F)cc3)CC2)cn1`, the figure is -65.6%; as for `COc1ccc(-n2c(-c3ccc(Br)cc3)n[nH]c2=S)cc1`, 13.3%; as for `CC(=O)N1c2ccc(S(=O)(=O)N3CCC(C(=O)Nc4cccc(C(F)(F)F)c4)CC3)cc2CC1C` (stereo not shown), 11.7%.
`O=C(Nc1ccc(Cl)cc1)c1ccc(Br)cc1F`: the “hERG current change (%, negative = inhibition) at 10uM” value is 14.4%.
Regarding `COc1ccc(C2NC(=O)c3ccccc3N2)cc1OC` (stereo not shown), the “hERG current change (%, negative = inhibition) at 10uM” value is reported as 13%.
On to `CN(C)S(=O)(=O)c1ccc(N2CCCC2)c(C(=O)N2CCN(c3ccc([N+](=O)[O-])cc3)CC2)c1`, for which the “hERG current change (%, negative = inhibition) at 10uM” value is -76.7%.
Under `CC1(C)N(OCc2ccccc2)C(=O)C(=O)N(OCc2ccccc2)C1(C)C` stands -6.11%.
Regarding `O=C(c1cc2nc(-c3ccccc3)cc(-c3ccccc3)n2n1)N1CCCC1`, the “hERG current change (%, negative = inhibition) at 10uM” value was 9.99%.
As for `O=C(c1ccccc1)c1ccc(C(=O)N2CCN(c3ccccc3Cl)CC2)cc1`, the figure is -13.3%; as for `O=C(COC(=O)c1cnccn1)c1ccc(Cl)cc1`, 24.4%; as for `O=c1[nH]c2ccccc2n1CCCOc1ccccc1`, 4.34%.
For the compound `CN(C)S(=O)(=O)c1ccc(C(=O)N2CC(=O)Nc3ccc(F)cc3C2c2ccc(F)cc2)cc1` (stereo not shown), the “hERG current change (%, negative = inhibition) at 10uM” value is reported as -21%.
Consider `Clc1ccc(-c2noc(/C=C/c3ccccc3)n2)cc1`, for which the “hERG current change (%, negative = inhibition) at 10uM” value is 18.2%.
Turning to `COc1ccc(CC2(CO)CCN(CC3=CC[C@H]4C[C@@H]3C4(C)C)CC2)cc1`, the “hERG current change (%, negative = inhibition) at 10uM” value is given as -58.7%.
On to `COc1cc2cc(C(=O)N3CCN(Cc4ccc5c(c4)OCO5)CC3)c(=O)oc2cc1OC`, for which the “hERG current change (%, negative = inhibition) at 10uM” value is -0.572%.
Turning to `COc1ccc(CNC(=O)C[C@H]2C(=O)N(C3CCCCC3)C[C@@H]2Cc2ccccc2)cc1`, the “hERG current change (%, negative = inhibition) at 10uM” value was determined as -5.71%.
As to `CCc1cc(C(=O)NNC(=O)CCN2CCN(c3ccccc3)CC2)sc1C`, the “hERG current change (%, negative = inhibition) at 10uM” value is 11.8%.
With `COc1ccccc1N1CCN(C(=O)c2ccc(Cl)c(S(=O)(=O)NCc3ccco3)c2)CC1`, the “hERG current change (%, negative = inhibition) at 10uM” value is -14.2%.
Turning to `Cc1cc(=O)oc2c(C)c(OCC(=O)N3CCN(c4ccccc4)CC3)ccc12`, the “hERG current change (%, negative = inhibition) at 10uM” value is -24.8%.
Turning to `Cc1cc(=O)oc2cc(OCC(=O)N3CCN(c4ccc(F)cc4)CC3)ccc12`, the “hERG current change (%, negative = inhibition) at 10uM” value is listed as -53%.
In the case of `O=C(NCc1ccccn1)[C@H]1C[C@@H]1[C@H](NP(=O)(c1ccccc1)c1ccccc1)c1ccccc1`, the “hERG current change (%, negative = inhibition) at 10uM” value is listed as -9%.
In the case of `O=C(NC1CCS(=O)(=O)C1)/C(=C/c1ccc(Cl)cc1)NC(=O)c1ccccc1` (stereo not shown), the “hERG current change (%, negative = inhibition) at 10uM” value was -55%.
For the compound `N#Cc1ccccc1Oc1ccc(S(=O)(=O)N2CCCCC2)cn1`, the “hERG current change (%, negative = inhibition) at 10uM” value is -79.6%.
On to `CC(C)=CC(=O)N1CCC(N2CCC(C(=O)N3CCOCC3)CC2)CC1`, for which the “hERG current change (%, negative = inhibition) at 10uM” value is reported as 28.3%.
Turning to `CCc1cc(C(c2cccc(OC)c2)N2CCOCC2)c(NC(=O)c2ccccc2)s1` (stereo not shown), the “hERG current change (%, negative = inhibition) at 10uM” value is given as -1.91%.
Turning to `OCC1CCCN(Cc2ccc(-c3ccccc3)cc2)C1` (stereo not shown), the “hERG current change (%, negative = inhibition) at 10uM” value was -28.4%.
With `COCCNc1nnc(SC(C)C(=O)Nc2c(C)n(C)n(-c3ccccc3)c2=O)s1` (stereo not shown), the “hERG current change (%, negative = inhibition) at 10uM” value is recorded as 11.8%.
Take `O=c1[nH]c(CN2CCOCC2)nc2cc(Cl)ccc12`: the “hERG current change (%, negative = inhibition) at 10uM” value came out at -10.4%.
`CCCc1nc(N)nc2c1C(=O)CC(C)(C)C2`: the “hERG current change (%, negative = inhibition) at 10uM” value was -4.47%.
With `CCn1cc(/C=C(\NC(=O)c2ccccc2OC)C(=O)NCCCn2ccnc2)c2ccccc21`, the “hERG current change (%, negative = inhibition) at 10uM” value is on record as -19.2%.
Under `CC(=O)N1CCN(C(=O)c2ccc(Cl)c(NC(=O)c3cccs3)c2)CC1` stands -15.3%.
For the compound `S=C(NCCCN1CCOCC1)Nc1ccc(-c2nc3ccccc3[nH]2)cc1`, the “hERG current change (%, negative = inhibition) at 10uM” value is -11.7%.
As for `CCOC(=O)C1(CCCc2ccccc2)CCN(Cc2cnc(C)s2)CC1`, the “hERG current change (%, negative = inhibition) at 10uM” value was -73.1%.
With `Cc1ccc(NC(=S)N(Cc2cccs2)Cc2cc3cccc(C)c3[nH]c2=O)cc1`, the “hERG current change (%, negative = inhibition) at 10uM” value turned out to be -9.88%.
On to `C#CCNC(=O)C1=C[C@@H](c2ccc(Br)cc2)C[C@@H](OCc2ccc(CO)cc2)O1`, for which the “hERG current change (%, negative = inhibition) at 10uM” value is 16.6%.
For `Cc1ccc2nc(C)cc(Nc3ccc4c(c3)OCCO4)c2c1.Cl`, the “hERG current change (%, negative = inhibition) at 10uM” value is on record as -58.2%.
Turning to `CCOC(=O)C1CCN(C(=O)C2CCN(S(=O)(=O)N3CCCC3)CC2)CC1`, the “hERG current change (%, negative = inhibition) at 10uM” value is given as -64.9%.
In the case of `O=C(ON=C1CCN(c2ccc([N+](=O)[O-])cc2)CC1)c1ccccc1`, the “hERG current change (%, negative = inhibition) at 10uM” value was determined as -47.5%.
As for `COc1ccccc1NC(=O)CSc1nc2ccccc2c(=O)n1CCNC(C)=O`, the figure is -62.2%; as for `COc1ccc(CN2CCN(C3CCC3)CC2CCO)c(C)c1C` (stereo not shown), 0.432%.
In the case of `O=C(Nc1ccc2c(c1)OCCO2)C1CCCN(S(=O)(=O)Cc2ccccc2)C1` (stereo not shown), the “hERG current change (%, negative = inhibition) at 10uM” value was found to be -11%.
Take `CC(=O)c1c(C)[nH]c(C(=O)OCc2ccccc2)c1C`: the “hERG current change (%, negative = inhibition) at 10uM” value was -3.71%.
For the compound `Cc1cc(NC(=O)CSc2nncc(=O)n2N)no1`, the “hERG current change (%, negative = inhibition) at 10uM” value is 1.99%.
Under `O=C(CCCCCNC(=O)c1ccccc1)N/N=C/c1ccccc1` stands -9.98%; under `Cc1ncoc1C(=O)N1CCCC(N2CCN(c3cccc(C(F)(F)F)c3)CC2)C1` (stereo not shown), -35.7%; under `Cc1ccc(NC(=O)CN(C)C(=O)c2cccc(S(=O)(=O)N3CCc4ccccc43)c2)cc1`, -15.6%.
Turning to `O=C(NCc1ccco1)c1ccccc1NS(=O)(=O)c1cccs1`, the “hERG current change (%, negative = inhibition) at 10uM” value was 3.9%.
In the case of `O=C(C1CCCO1)N1CCN(C(=S)Nc2ccc(Cl)c(Cl)c2)CC1` (stereo not shown), the “hERG current change (%, negative = inhibition) at 10uM” value is given as -30.2%.
Regarding `COCC(=O)Nc1nnc(Cc2ccc(OC)c(OC)c2)s1`, the “hERG current change (%, negative = inhibition) at 10uM” value came to -7.97%.
With `O=C1CCCN1CN(C(=O)c1ccc2c(c1)OCO2)c1cccc(Cl)c1`, the “hERG current change (%, negative = inhibition) at 10uM” value is reported as -7.64%.
In the case of `COc1ccc2c(c1)c(=O)c(C(=O)c1ccc(F)cc1)cn2CC(=O)Nc1ccc(F)cc1`, the “hERG current change (%, negative = inhibition) at 10uM” value is -5.61%.
`Cn1c(-c2sc3cc(C(F)(F)F)cnc3c2-c2ccccc2)n[nH]c1=S`: the “hERG current change (%, negative = inhibition) at 10uM” value was 20.1%.
Consider `Cc1cc(C)n(CC(=O)N2CCCC(N3CCN(Cc4ccc5c(c4)OCO5)CC3)C2)n1` (stereo not shown), for which the “hERG current change (%, negative = inhibition) at 10uM” value was -14.2%.
As to `COc1ccc(C(C)(C)C)cc1NC(=O)CN1C(=O)C(=O)N(Cc2ccco2)C1=O`, the “hERG current change (%, negative = inhibition) at 10uM” value is reported as 2.86%.
Under `C=C[C@@]12CN(C)[C@H]3[C@H]1[C@@]1(C(=O)Nc4ccccc41)C1CC2[C@@H]3CO1` stands 13%; under `CCOc1ccc(NC(=O)C2CCCN(c3nc(C)cc(C)n3)C2)cc1` (stereo not shown), 12.4%.
As to `CN1CCCC(C(=O)c2ccc(Cl)cc2)C1` (stereo not shown), the “hERG current change (%, negative = inhibition) at 10uM” value is -23%.
`CS(=O)(=O)c1ccc(NCC2CCCO2)c([N+](=O)[O-])c1` (stereo not shown): the “hERG current change (%, negative = inhibition) at 10uM” value was 9.48%.
As for `Cc1ccc(Oc2nc3ccccc3n3cccc23)cc1`, the “hERG current change (%, negative = inhibition) at 10uM” value is reported as -10.1%.
Consider `COc1ccc(CCNC(=O)CSCc2ccc([N+](=O)[O-])cc2)cc1OC`, for which the “hERG current change (%, negative = inhibition) at 10uM” value is on record as -37.5%.
As for `CO/N=C/c1ccc(N2CCN(C(=O)c3ccc(C)cc3)CC2)c([N+](=O)[O-])c1`, the figure is -74.9%; as for `COc1ccc(OCC(O)Cn2c(=N)n(Cc3ccccc3)c3ccccc32)cc1.Cl` (stereo not shown), -73.5%; as for `CCCCn1nc(C(=O)Nc2ccccc2N2CCCC2)c2ccccc2c1=O`, -9.4%.
Take `Cc1ccc(OCC(=O)N2CCC(N3CC(C)CC(C)C3)CC2)cc1` (stereo not shown): the “hERG current change (%, negative = inhibition) at 10uM” value is recorded as -45.5%.
Under `O=C(CN1CCCC1)Nc1ccccc1C(=O)c1ccccc1` stands -2.59%; under `NC(N)=Nc1nc(-c2ccccc2)c2cc(F)ccc2n1`, -66.2%.
As for `CCOc1cc(CN2CCCC(CNC(=O)c3ccc(F)cc3)C2)ccc1OC` (stereo not shown), the figure is -66.2%; as for `Cn1cc(Br)c(C(=O)NNC(=O)Cc2ccc(Cl)cc2)n1`, 3.6%.
Consider `CN1CCN(c2ccccc2NC(=O)c2ccccc2F)CC1`, for which the “hERG current change (%, negative = inhibition) at 10uM” value was -70.8%.
As for `Cc1ccc(C)c(-c2cc(C(=O)NN3CCOCC3)c3ccccc3n2)c1`, the figure is -17.1%.
As for `COc1ccc2c(c1)c(C(=O)N/N=C/c1cccc(Br)c1)c(C)n2C`, the “hERG current change (%, negative = inhibition) at 10uM” value is recorded as -15.9%.
In the case of `CCCN1CCC(=O)N([C@H](CN=[N+]=[N-])CC(C)C)CC1`, the “hERG current change (%, negative = inhibition) at 10uM” value is reported as 3.11%.
In the case of `Cc1ccc(OCc2nnc(NC(=O)c3ccco3)s2)cc1`, the “hERG current change (%, negative = inhibition) at 10uM” value is on record as 6.86%.
As for `COc1cc(OC)cc(-c2c(-c3cccs3)c3cc(-c4ccn[nH]4)ccc3n2C)c1`, the “hERG current change (%, negative = inhibition) at 10uM” value is 7.72%.
As for `NC(=O)c1ccccc1NC(=O)CN1CCN(Cc2ccc(Cl)cc2Cl)CC1`, the figure is -76.1%; as for `O=C(c1ccc(Cl)cc1)C1CCCN(Cc2ccc3nonc3c2)C1` (stereo not shown), -34.9%; as for `Cc1occc1C(=O)N1CCN(S(C)(=O)=O)CC1`, 7.58%.
Consider `Cc1nn(Cc2ccccc2)c(C)c1NC(=O)CCC(=O)O`, for which the “hERG current change (%, negative = inhibition) at 10uM” value is recorded as 2.81%.
